Autofluor counter = compound fluorescence in toxin protease inhibitor counterscreen; compound autofluorescence counterscreen, microsphere flow cytometry; active compounds read high; fluorescence intensity (test concentration not listed); 360,000 tested, 3.1% active; AID 624483; in the data active means fluorescence intensity above about 16000; inconclusive means no clear call, values can overlap the other calls
PfHsp40 rescue = rescue of PfHsp40-mediated yeast toxicity; S. cerevisiae expressing PfHsp40, growth rescue, ATP luminescence; 340,000 tested, 0.68% active; growth rescue, % at 12.5 µM; in the data active means growth rescue above about 28%, passing the limit was not always enough; inconclusive means no clear call, values can overlap the other calls;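 further: yeast W303a lacking pdr1 and pdr3 grown in galactose medium; growth measured after three days at 30 °C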
BoNT-F LC inh = inhibitors of Botulinum neurotoxin F light chain protease; Multiplex microsphere protease cleavage assay, flow cytometry; inhibition, % at 10 µM; 360,000 tested, 0.22% active; AID 588497; in the data active means inhibition above about 35%, passing the limit was not always enough; inconclusive means no clear call, values can overlap the other calls; further: plate controls were buffer without enzyme for full effect and enzyme alone for no effect
BoNT A protease = blocks Botulinum neurotoxin A light chain protease | inhibition, % at 10 µM | 360,000 tested, 0.17% active | multiplex microsphere protease substrate cleavage, flow cytometry; further: plate controls were buffer without enzyme for full effect and enzyme alone for no effect
MazEF act = activators of E. coli MazEF toxin-antitoxin RNase. FAM/BHQ RNA-DNA oligo cleavage fluorescence, 5 h. activation, % at 20 µM. 350,000 tested, 0.32% active. AID 504720; in the data active means activation above about 50%
Target sequence (P0AE70 whole entry, looked up): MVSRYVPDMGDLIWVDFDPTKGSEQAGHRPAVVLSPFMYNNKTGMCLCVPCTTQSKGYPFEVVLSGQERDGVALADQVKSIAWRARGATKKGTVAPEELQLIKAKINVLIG
Anthrax LF inh2 = blocks Bacillus anthracis lethal factor protease. P15917. multiplex microsphere protease cleavage assay, LF. inhibition, % at 10 µM. 360,000 tested, 0.12% active. AID 588501; further: plate controls were buffer without enzyme for full effect and enzyme alone for no effect
Active calls of the source: *; i = inactive; ? = inconclusive; · = not tested or not shown. Hits are enriched below; roughly 4.3% of the tested compounds scored in any of these assays. Unless noted, no stated cut-off is given here; in the data, active means inhibition above about 30%; inconclusive means no clear call, values can overlap the other calls; inactive means below that.

SMILES	Autofluor counter	PfHsp40 rescue	BoNT-F LC inh	BoNT A protease	MazEF act	Anthrax LF inh2
CCN(CC)CC(C)OC(=O)c1cc(OC)c(OC)c(OC)c1 (stereo unspecified)	19405*	-0.7	4.0	?	9.9	-1.4
C/C(=N\NC(=O)c1cccc(S(=O)(=O)N2CCCC2)c1)c1ccc(F)cc1	6029	-1.7	5.2	-1.0	-0.8	1.4
CCOC(=O)c1sc2c(c1C)c(=O)c(C(=O)OCC)cn2CC	19706*	-0.2	3.9	1.1	8.7	-3.7
O=C(Nc1cccc(C(F)(F)F)c1)c1ccc2nc(N3C(=O)CCC3=O)sc2c1	22304*	0.0	2.0	1.1	3.1	-2.4
CCOC(=O)/C(=C/C=C1\Sc2cc(OCC)c(OCC)cc2N1CC)C(C)=O	23889*	0.3	43.7*	13.1	i	20.0
O=C(Cc1ccc2c(c1)OCCO2)Nc1cc(Cl)ccc1N1CCOCC1	5748	-0.3	-8.6	2.6	-0.8	-3.4
CCOc1cc(C2C(C(=O)OC)=CN(Cc3ccc(Cl)cc3)C=C2C(=O)OC)ccc1O	3776	0.3	48.0*	3.5	1.7	-7.5
c1nc(NC2CCCCCC2)c2[nH]cnc2n1	6928	1.2	-4.8	-1.9	2.3	-7.9
c1ccc(Cn2nnc3c(N4CCN(Cc5ccc6c(c5)OCO6)CC4)ncnc32)cc1	24167*	-0.6	-4.1	-0.8	-3.1	-1.4
CC1CN(C(=O)CSc2nnc(NC(=O)NC(C)(C)C)s2)CC(C)O1 (stereo unspecified)	·	0.5	·	·	2.1	·
Cc1ccc(-n2c(=O)cc(NCc3cccnc3)[nH]c2=O)cc1	21543*	17.1	1.5	2.3	2.2	0.0
Oc1ccc(Cl)cc1Cc1ccccc1	3354	6.8	-2.7	-1.1	3.8	-8.3
CCOC(=O)C1=C(C)Nc2ncnn2C1c1cccs1 (stereo unspecified)	6491	-1.1	-1.3	-0.2	6.1	0.8
CCOC(=O)c1cnc2c(cnn2C)c1NCCC(O)C(F)(F)F (stereo unspecified)	21233*	-0.2	4.2	3.3	0.4	-1.9
Cc1cc2c3c(c1)C1(C(=O)N3C(C)(C)CC2C)C(C#N)=C(N)Oc2n[nH]c(C)c21 (stereo unspecified)	21117*	-0.5	0.7	?	-9.7	2.1
COc1cc(/C=C/c2nc(-c3ccccc3O)n[nH]2)cc(OC)c1OC	2463	41.8*	-13.6	-0.9	5.9	-5.2
Cn1c(=O)n(C)c2cc(S(=O)(=O)N3CCOCC3)ccc21	20981*	-0.8	-0.7	?	7.2	0.4
Cc1cc(C)c(S(=O)(=O)N(CC(=O)N2CCOCC2)C2CCCCC2)c(C)c1	3596	1.6	-3.7	0.2	1.9	-4.1
CCN(Cc1nc2cc(Cl)ccc2c(=O)[nH]1)C(=O)c1nn(C)c(=O)c2ccccc12	3588	-0.9	-3.2	0.6	5.0	15.0
O=C(NCC1CC1)c1cccc2c1C(=O)c1ccc(N3CCCC3)cc1S2(=O)=O	4247	-1.0	-0.6	1.5	-151.1	1.6
O=C(NCCC1=CCCCC1)C1CCN(S(=O)(=O)c2cccc(C(F)(F)F)c2)CC1	8540	0.3	1.2	2.0	4.4	-9.6
COC(=O)c1cc2ccc(OC)cc2c2cc(OC)c(OC)cc12	3518	1.1	-0.3	0.1	9.7	-3.4
O=[N+]([O-])c1nn(-c2ccccc2)[n+]([O-])c1N1CCN(c2ccccc2F)CC1	1985	-0.5	-3.5	0.3	143.8*	-2.1
COc1ccc(-c2noc(C3CCCN(C(=O)c4c(F)cccc4F)C3)n2)cc1OC (stereo unspecified)	3255	-0.9	-11.8	4.9	7.4	-2.9
O=C(Cn1c(C(F)(F)F)nc2ccccc21)OCC(=O)c1c[nH]c2ccccc12	4605	0.5	-9.4	57.1*	4.0	19.9
SMILES	Autofluor counter	PfHsp40 rescue	BoNT-F LC inh	BoNT A protease	MazEF act	Anthrax LF inh2
Cc1sc2ncn(CC(=O)NCC(=O)N(C)C3CCCCC3)c(=O)c2c1C	22154*	-1.0	1.7	1.9	5.2	-3.4
ClCCN(CCCl)c1ccc(C=NNc2ncccn2)cc1	3099	35.3*	-0.3	-0.1	7.4	-3.5
COc1ccc(C(=O)OCC(=O)c2cc(OC)ccc2OC)c(OC)c1	2846	3.1	-7.2	-0.3	-0.9	0.6
Cc1cc(-c2ccccc2)n(-c2cc(N/N=C/c3ccccc3O)ncn2)n1	7414	582.1*	-3.9	-0.3	3.3	-5.5
Cc1nc(SC(C)C(=O)NC2CCCC2)c2ccccc2n1 (stereo unspecified)	8641	0.2	17.2	-0.1	7.5	-6.2
C=CCn1cc(/C=C/c2cc[n+](C)cc2)c2ccccc21	5216	0.0	5.6	-1.3	70.0*	-11.8
CC(=O)NCCCc1nc2ccccc2n1Cc1ccccc1C	24006*	-1.4	-2.2	?	7.9	-0.3
Cc1ccc(-n2nnnc2SCC(=O)Nc2ncc(Cc3ccccc3Cl)s2)cc1	2406	0.0	-12.9	-0.1	-51.2	-0.5
CCOC(=O)CSc1nc(-c2ccccn2)ncc1OC	4516	-0.6	7.9	-1.9	7.8	-4.0
CCn1cc(C(=O)NCCc2ccccc2)c(=O)c2cc(S(=O)(=O)N(C)C)ccc21	3863	-2.3	-1.6	0.0	4.6	-10.8
CCOC(=O)c1cnc(NCc2ccccc2)nc1C	16359*	-2.2	-1.4	-0.2	4.9	-2.7
O=[N+]([O-])c1ccc(S(=O)(=O)NN=C2CCCCC2)cc1	2813	-1.4	4.1	0.2	118.9*	1.8
N=C1CCCN1CC(=O)c1ccc(Br)cc1	2141	45.6*	-1.7	0.0	1.3	-2.0
O=C(CSc1nc2ccc([N+](=O)[O-])cc2[nH]1)NC1CCCCC1	20507*	0.9	2.3	?	2.3	2.3
Cc1cccc(Nc2nc(N)nc(CN3CCN(C)CC3)n2)c1	23797*	1.1	-4.1	-1.2	10.2	-0.9
COc1ccc(OCC(=O)NNC(=S)NC(=O)C2CCCCC2)cc1	4746	345.8*	-2.6	3.9	·	-1.9
Cc1ccc(C(=O)c2cc([N+](=O)[O-])ccc2N2CCN(C)CC2)cc1	6167	0.3	-1.0	-0.6	8.6	0.5
COc1ccc(C2=NN(c3ccc(C(=O)O)cc3)C(c3ccc(OC)c(OC)c3)C2)cc1 (stereo unspecified)	3058	112.3*	-20.4	-6.6	-1.5	12.6
N#Cc1ccc2ccn(CC(=O)NC3CCCCC3)c2c1	16380*	1.5	0.4	0.6	13.8	-3.5
Cc1ccc(-c2nc3ccccc3c(=O)n2-c2ccncc2)cc1	2441	1.4	-4.3	0.0	0.2	0.4
Cc1ccc(/C(N)=N/OC(=O)Cc2cccs2)cc1	23460*	-0.5	-2.0	-0.7	-7.9	-1.5
Cc1cccc(NC(=O)CSc2nnc(C)c(C)n2)c1	3506	-0.3	-20.2	-2.3	3.0	-2.0
Cc1ccc(OCC(=O)NCCN2CCOCC2)cc1C	3504	-0.4	9.5	0.3	-1.1	-3.1
Cc1ccc(-c2cc(=O)[nH][nH]2)c(C)c1	22424*	-0.4	0.9	1.0	0.2	-1.4
O=C(O)CCC(=O)N1CCc2cc(S(=O)(=O)NC3CCCC3)ccc21	21391*	-1.4	-2.8	-1.8	-10.2	1.7
COc1ccc(S(=O)(=O)N2CCC(C(=O)NC3(C)CCS(=O)(=O)C3)CC2)cc1OC (stereo unspecified)	4920	-1.7	-12.5	-3.5	1.5	7.3
